Only some compounds are listed: those with a hit (about 8.3% of all), similar ones and a draw of the others.
Marburg entry inh = qHTS for inhibitors of binding or entry into cells for Marburg Virus. Marburg virus pseudotyped entry inhibition, cell reporter. Potency, µM (doses to about 37.8 µM), hits mostly inhibitors. 1.8% of 300,000 active. AID 540276, 2011; calls by dose curve; tested in HEK293 cells
FMDV antiviral = High Throughput Screening for Foot and Mouth Disease Virus Antivirals; FMDV antiviral cell-based qHTS; Potency, µM (doses to about 57.9 µM), usual class: inhibitors; 1.2% of 410,000 active; AID 1159524, 2015; calls by dose curve; tested in HEK293T cells; also: read-out not given here; nearly all actives have a fitted effect of over 45% in size
HCMV inh = qHTS Assay for inhibitors of the human cytomegalovirus (HCMV). HFF cells, HCMV-luciferase reporter, 72 h; hits give low values. activity change, negative = inhibition, % at 57.5 µM. 4.5% of 410,000 active. AID 1259415, 2018; in the data active = activity change below about -60%; inconclusive = no clear call, values can overlap the other calls; inactive = above about -39%
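Inhibition of viral replication was scored as loss of reporter luminescence in HFFs infected with HCMV-luciferase (MOI 1 PFU/cell) for 72 h; compounds tested at 2 doses, normalized to buffer and Salinomycin controls.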
HCV inh = qHTS Assay for Inhibitors of Hepatitis C Virus (HCV) | Huh7.5.1 HCVcc-Cre infection, luciferase reporter, 44 h | AID 651820, 2012 | 3.4% of 340,000 active | Potency, µM (titrated, usually from 41.8 µM), usual class: inhibitors
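After 44 h co-culture of compound, cells and HCVcc-Cre (~0.5 moi), substrate is added for 15 min at room temperature and luciferase measured over 15 sec. Cells were seeded at 1,000/well and pre-cultured 4 h.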
Giardia FBPA inh = qHTS Assay for Inhibitors of Fructose-1,6-bisphosphate Aldolase from Giardia Lamblia; AID 2451, 2010; purified Giardia FBPA; 0.71% of 290,000 active; Potency, µM (series often up to 59.6 µM), most hits filed as inhibitors; also: nearly all actives have a fitted effect of over 55% in size
Target sequence (A8B2U2 whole entry, looked up): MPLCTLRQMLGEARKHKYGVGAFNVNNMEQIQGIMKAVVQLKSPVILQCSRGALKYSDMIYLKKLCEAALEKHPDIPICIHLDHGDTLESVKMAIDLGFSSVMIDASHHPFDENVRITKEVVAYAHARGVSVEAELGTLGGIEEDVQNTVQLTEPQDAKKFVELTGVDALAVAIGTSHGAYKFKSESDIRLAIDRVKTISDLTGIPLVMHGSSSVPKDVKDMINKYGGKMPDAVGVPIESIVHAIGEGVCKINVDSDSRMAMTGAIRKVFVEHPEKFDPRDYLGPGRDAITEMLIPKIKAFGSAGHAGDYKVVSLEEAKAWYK
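Giardia FBPA (40 nM reagent) was preincubated 10 min at RT with compound (up to 57.5 uM final), then substrate plus GAPDH/TPI/NAD/arsenate coupling system with diaphorase/resazurin was added; resorufin fluorescence (525/598 nm) was read after 20 min.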
Lassa entry inh = qHTS for Inhibitors of binding or entry into cells for Lassa Virus; 1.2% of 300,000 active; Lassa virus pseudotype entry inhibition, cell reporter; AID 540256, 2011; Potency, µM (doses to about 37.9 µM), hits mostly inhibitors; calls by dose curve; tested in HEK293 cells; also: nearly all actives have a fitted effect of over 50% in size
Hits are given with their value; – = inactive; ? = inconclusive; · = not tested or not shown; ! = repeats disagree; [ ] = remark or other dose. Unless noted, calls follow the shape of the dose curve; as a rule, active = well fitted curve in the direction sought with a large enough effect; inconclusive = small, poorly fitted or top-dose-only effect, or another doubt; inactive = no such curve, though single readings can be large; an effect the other way counts as inactive or inconclusive.

SMILES | Marburg entry inh | FMDV antiviral | HCMV inh | HCV inh | Giardia FBPA inh | Lassa entry inh
CCc1ccc(C(=O)Cn2ncc(Cl)c(Cl)c2=O)cc1 | ? | ? | -107 | ? | – | ?
CC1(C(=O)NC2CCCCC2)Cc2ccccc2C(=O)N1Cc1ccc(Cl)cc1 (centres undefined) | ? | – | – | · | · | ·
COc1ccc(C(=O)Nc2ccc(S(=O)(=O)N(Cc3ccccc3)c3ccccc3)cc2)cc1 | ? | ? | ? | · | · | –
Cc1cc(C(=O)COC(=O)c2ccc(N)c([N+](=O)[O-])c2)c(C)n1Cc1ccc2c(c1)OCO2 | · | – | – | 12.6µM | – | ·
O=C(Cn1ncc2c1-c1ccccc1OC2)N1CCN(Cc2ccccc2)CC1 | – | ? | – | – | – | ?
C=CCN1C(=O)N/C(=C/c2ccc(C)o2)C1=O | – | – | – | – | 16µM | –
COc1cccc(C2CC(c3ccc(Br)cc3)=NN2C(=O)c2ccncc2)c1OC (centres undefined) | ? | ? | – | ? | – | ?
Cc1ccc(-c2onc(C)c2C)cc1S(=O)(=O)Nc1cccc(Cl)c1C | · | – | ? | · | · | ?
Cc1ccccc1Cn1cc(S(=O)(=O)c2ccc(C(C)C)cc2)c(=O)c2cc3c(cc21)OCO3 | – | – | – | 10µM | · | –
CC(=O)CCC1CC(c2ccc(Cl)cc2)=NO1 (centres undefined) | · | – | – | 2.8µM | · | ·
COc1ccc(-n2c(=O)c(-c3ccccc3)nc3cnc(N4CCOCC4)nc32)cc1 | · | – | · | · | – | ·
COc1ccccc1CNC(=O)c1c(O)nc2c(C)cccn2c1=O | – | – | – | · | · | ·
c1ccc2c(c1)OCC(CNc1ncnc3sccc13)O2 (centres undefined) | ? | ? | -63 | 1µM | – | –
COc1cccc(-c2nnc3n2N=C(c2cc(OC)ccc2OC)CS3)c1 | ? | – | -62 | 10µM | – | ?
CC[C@@H]1Cn2c(c3nc(-c4cc(Cl)cc(Cl)c4Cl)nc-3n(C)c2=O)N1 | · | – | · | · | – | ·
CCn1cc(C(=O)NCc2ccccc2Cl)c(=O)c2cc(S(=O)(=O)N3CCc4ccccc4C3)ccc21 | – | – | – | · | · | –
Cc1[nH]c(C)c2c(=O)n(Cc3ccc(Cl)cc3)ncc12 | · | – | ? | – | – | ·
COc1cccc(C(=O)NCC2CCCN2S(=O)(=O)c2ccccc2)c1 (centres undefined) | – | – | – | – | · | –
Cc1cc(=O)n2nc(N3CCC(C(=O)N4CCN(c5ccccc5)CC4)CC3)sc2n1 | ? | – | – | – | – | –
CC1CCc2nc3ccccc3c(C(=O)OCC(=O)N3CCc4ccccc43)c2C1 (centres undefined) | ? | – | – | ? | – | ?
CCc1ccc(C(=O)c2cn(CC(=O)Nc3ccc4c(c3)OCO4)c3cc(OC)c(OC)cc3c2=O)cc1 | – | – | ? | · | · | –
CCn1c(O)c(N=NC(=O)CNC(=O)c2ccco2)c2ccccc21 | · | – | -61.8 | – | – | ·
CCc1ccc(CN(C)C(=O)CCc2nc3ccccc3n(-c3ccc(OC)cc3)c2=O)cc1 | 10µM | ? | -68.3 | ? | – | 14.1µM
Cc1ccc(NC2(c3nnnn3-c3c(C)cccc3C)CCCCC2)cc1 | ? | – | -74 | ? | – | ?
COc1ccccc1CCn1c(=O)c(-c2cccs2)nc2cncnc21 | · | – | · | · | – | ·
SMILES | Marburg entry inh | FMDV antiviral | HCMV inh | HCV inh | Giardia FBPA inh | Lassa entry inh
COc1ncc2nc(-c3cc(F)cc(F)c3)c(=O)n(CCc3ccccc3)c2n1 | · | – | · | · | – | ·
CCn1c2ccccc2c2cc(C#N)c(N)nc21 | · | – | – | 13µM | · | ·
CCN(c1ccccc1)S(=O)(=O)c1ccc2[nH]cc(C(=O)NCc3ccc(C)cc3)c(=O)c2c1 | · | – | – | · | · | ?
COc1ccc(NC(=O)/C(Cl)=C(/Cl)S(=O)Cc2ccc(Cl)cc2)cn1 (centres undefined) | ? | 8.9µM | -100 | 7.9µM | – | 3.2µM
Cc1c(C(=O)N(C)CC2CCCN(C)C2)cnn1-c1nccc(-c2ccco2)n1 (centres undefined) | · | – | · | · | · | ·
CN(CCO)C(=O)c1cn(C2CCCN(Cc3cccc4ccccc34)C2)nn1 (centres undefined) | · | – | · | · | · | ·
O=S(=O)(c1ccc(NC(=S)NCc2ccncc2)cc1)N1CCCCC1 | ? | – | -65 | – | – | –
O=C(Nc1cccc2ccccc12)OC[C@@H]1CSCCS(=O)(=O)N1 | · | · | – | · | · | ?
Cc1ccc(NC(=O)N2CCN(c3nnc(C)c4c(C)n(-c5ccccc5)nc34)CC2)cc1Cl | · | – | – | · | · | –
O=C(CN1C(=O)c2ccccc2S1(=O)=O)NC(Nc1ccccc1F)C(Cl)(Cl)Cl (centres undefined) | – | – | -105 | – | – | –
Cc1cccc(C)c1NC(=O)C1(C)CSCC(=O)N1C1CCN(Cc2ccccc2)CC1 (centres undefined) | · | – | -68 | · | · | ·
Cc1nc2ncccn2c1-c1csc(Nc2ccccc2)n1 | ? | ? | – | 11µM | – | –
COCCCN=C1NN=C(c2cc(C)n(-c3ccccc3F)c2C)CS1 | 2.06µM | – | ? | ? | – | 14.6µM
O=S1(=O)NC[C@]23C[C@H](c4ccc(F)cc4)[C@@H](C[C@@H]21)O3 | · | – | -102 | – | – | ·
Cc1nn2c(=O)cc(COC(=O)c3cccc(NC(=O)c4cccs4)c3)nc2s1 | · | 10µM | – | · | · | –
COc1ccc(Nc2cc(C)nc3ccc(OC)cc23)cc1 | ? | – | ? | ? | ? | ?
CCOc1cc(NS(=O)(=O)c2ccc(NC(C)=O)cc2)c(OCC)cc1NC(=O)c1cccs1 | – | – | -79 | – | ? | –

Screening data: PubChem, National Center for Advancing Translational Sciences (NCATS)
